Measured values: ChEMBL document CHEMBL3433997, “St. Jude Leishmania screening dataset” (2016)

Columns and labels:
Type in all cases: functional
[1] = target: Solute carrier family 2, facilitated glucose transporter member 1 (Homo sapiens) (UniProt P11166); assay: ST_JUDE_LEISH: Cytotoxicity at 2uM final concentration against transgenic Leishmania Mexicana promastigotes LmGLUT1 that are glucose transport deficient and complemented with the human glucose transporter GLUT1. Activity is measured by DNA content using SYBR green in vitro
[2] = target: Hexose transporter 1 (Plasmodium falciparum) (UniProt O97467); assay: ST_JUDE_LEISH: Cytotoxicity at 2uM final concentration against transgenic Leishmania Mexicana promastigotes LmPfHT that are glucose transport deficient and complemented with the Plasmodium falciparum hexose transporter. Activity is measured by DNA content using SYBR green in vitro
[3] = target: Glucose transporter (Leishmania mexicana) (UniProt O61059); assay: ST_JUDE_LEISH: Cytotoxicity at 2uM final concentration against transgenic Leishmania Mexicana promastigotes LmGT2 that are glucose transport deficient and complemented with the L. Mexicana glucose transporter 2. Activity is measured by DNA content using SYBR green in vitro

Sequence of Solute carrier family 2, facilitated glucose transporter member 1 (Homo sapiens) (P11166 whole entry): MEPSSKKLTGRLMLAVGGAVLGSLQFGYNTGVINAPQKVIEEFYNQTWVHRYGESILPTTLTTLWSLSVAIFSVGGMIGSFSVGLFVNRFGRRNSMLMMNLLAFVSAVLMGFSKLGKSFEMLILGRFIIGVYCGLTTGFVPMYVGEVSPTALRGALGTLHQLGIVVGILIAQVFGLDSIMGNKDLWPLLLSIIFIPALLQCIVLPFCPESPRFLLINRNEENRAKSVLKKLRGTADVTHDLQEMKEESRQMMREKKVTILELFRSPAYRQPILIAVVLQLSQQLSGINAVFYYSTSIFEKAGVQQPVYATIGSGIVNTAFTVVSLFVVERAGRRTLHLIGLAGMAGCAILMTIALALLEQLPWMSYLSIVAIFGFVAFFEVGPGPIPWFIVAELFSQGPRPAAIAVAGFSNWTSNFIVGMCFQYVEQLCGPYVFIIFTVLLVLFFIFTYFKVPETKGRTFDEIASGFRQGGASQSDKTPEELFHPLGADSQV

Row | Structure (SMILES) | inhibition [1] [%] | inhibition [2] [%] | inhibition [3] [%]
1 | COc1ccc(CNCCCCCCNCCc2ccc(Cl)cc2)cc1OC | 1.25 | 1.81 | 3.24
2 | Cc1cc(N2CCC(NS(=O)(=O)c3cccc4cccnc34)CC2)nc(Nc2cccc(C#N)c2)n1 | 51.5 | 54.4 | 44.4
3 | Cc1cc(NC(=O)c2ccco2)ccc1OC1CCN(Cc2ccc(F)cc2)CC1 | 4.89 | 3.02 | 1.98
4 | CC(=O)Nc1ccc(C(=O)Nc2cccc(-c3ccc(-c4nc5cc(C(F)(F)F)ccc5[nH]4)s3)c2)cn1 | 3.05 | 3.45 | 4.26
5 | Cc1cccc2nc(-c3cccc(-c4ccc(NC(=O)NC5CC5c5ccccc5)cc4)c3)[nH]c12 (centres undefined) | 6.4 | 3.69 | 5.64
6 | COc1cccc(C=CC(=O)N(CCN)Cc2ccccc2)c1 | 6.9 | 8.75 | 7.33
7 | CC(C)C[C@H](NC(=O)c1cc2ccccc2s1)C(=O)N[C@H]1CCN(Cc2ccc(OC[C@@H]3CCCN3C)c3ccccc23)C1 | 3.88 | 5.05 | 2.71
8 | Cc1cccc(CNc2nccc3[nH]c4ccccc4c23)c1 | 4.82 | 4.77 | 1.28
9 | CCCCc1ccc(NC(=O)Nc2ccc3c(c2)CCNCC3)cc1 | 0.82 | 2.05 | 1.65
10 | CCOc1cc(C)ccc1C1CCN(CCCCNC(=O)c2ccc(-c3ccc(Cl)cn3)cc2)CC1 | 1.1 | -0.06 | -0.83
11 | CCNCc1cccc(-c2ccc3ccnc(N)c3c2)c1 | 4.49 | 3.12 | 4.03
12 | COc1c(C2CCN(CCCCNC(=O)c3ccc(-c4ccc(NC(=O)C(F)(F)F)cc4)cc3)CC2)ccc2c1CCCC2 | 1.22 | 4.26 | 0.3
13 | CN1CCCC(CN2CCN(Cc3cccc(-c4cccc(-c5nc6ccccc6[nH]5)c4)c3)CC2)C1 (centres undefined) | 1.59 | 2.2 | -0.86
14 | Cc1ccc(CNC(=O)[C@H](Cc2ccccc2)Nc2cc(C)nc(NCCc3ccc(F)cc3)n2)cc1 | 5.47 | 4.28 | 10.6
15 | COCCNCC(O)Cn1c2ccc(Cl)cc2c2cc(Cl)ccc21 (centres undefined) | -1.12 | -1.7 | -0.53
16 | Cc1[nH]c(C)c(-c2ccc(Oc3ccc(Cl)cc3)cc2)c(=O)c1Br | -0.61 | 0.25 | -0.13
17 | Fc1ccc2[nH]c(-c3cccc(-c4ccc(CNCCc5ccncc5)cc4)c3)nc2c1 | 13.9 | 12.6 | 11.4

Row | Structure (SMILES) | inhibition [1] [%] | inhibition [2] [%] | inhibition [3] [%]
18 | Oc1ccccc1CNCc1ccc(-c2cnc(N3CCCC(c4ccccc4)C3)nc2)cc1 (centres undefined) | 3.52 | 2.64 | 9.12
19 | COc1ccc(C(=O)NCc2ccc(N)nc2C)cc1Nc1ncc(-c2cccc(N(C)C)c2)cn1 | 0.19 | -1.36 | 1.76
20 | CCN(CCCN1CCCCC1)c1cc(C)nc(Nc2ccc(C)c(F)c2)n1 | 5.07 | 5.06 | 6.2
21 | Cc1cc(NC(=O)c2cccs2)ccc1OC1CCN(Cc2ccccc2)C1 (centres undefined) | 0.25 | -0.44 | 1.56
22 | CCNc1cc(C(=O)N[C@@H](Cc2ccccc2)[C@H](O)CNC(C)(C)Cc2cccc(OC)c2)cc(N2CCCC2=O)c1 | -2.08 | -1.02 | -0.38
23 | O=C(Nc1ccc(Cl)cc1)N(CC1CC2CCC(C1)N2Cc1ccc(C(F)(F)F)cc1)c1ccc(N2CCOCC2)c(F)c1 (centres undefined) | 6.73 | 5.58 | 8.78
24 | c1ccc2c(NCCCCCCCCCNc3ccnc4ccccc34)ccnc2c1 | -0.85 | 4.91 | 8.19
25 | FC(F)(F)COc1c(CNCCCCCCNCc2ccc3ccccc3c2OCC(F)(F)F)ccc2ccccc12 | 87.7 | 95.5 | 104
26 | O=C(NCCCCN1CCC(c2c[nH]c3ccccc23)CC1)c1ccc(-c2ccc(C(F)(F)F)cc2)cc1 | 0.97 | 0.63 | -0.72
27 | N=c1n(CCN2CCCCC2)c2ccccc2n1CC(O)c1cccc(Br)c1 (centres undefined) | 3.65 | 4.03 | 3.65
28 | N#Cc1ccc2c(c1)CN(CCC1CCC(NC(=O)c3cc4cc(OC(F)(F)F)ccc4[nH]3)CC1)CC2 (centres undefined) | 3.11 | 2.72 | 0.85
29 | Cc1csc2nc(-c3ccccn3)nc(Nc3ccc4ncsc4c3)c12 | 0.73 | 2.13 | 0.95
30 | CN1CCN(CCCN(Cc2csc(-c3ccc(CNCc4ccccc4)cc3)n2)S(=O)(=O)c2ccccc2Cl)CC1 | 1.75 | 0.37 | 2.9
31 | COc1cc2nc(N(C)Cc3cc4c(Cl)cccc4s3)nc(N)c2cc1OC | -0.54 | -1.7 | -3.11
32 | CCOC(=O)N1CCN(CCCCCNc2cc(C)nc(NC(=N)Nc3ccc(Cl)cc3)n2)CC1 | 6.99 | 8.05 | 6.08
33 | CC(=O)c1cc(N2CCCC2)ccc1N | 2.5 | 2.6 | 2.09
